From PubChem BioAssay come the findings set out here.

A short description of assay [1]: liver-stage malaria parasite growth inhibition, primary screen, cell-based, HepG2, luciferase luminescence, HepG2 viability (AID 624349; in the data active means parasite load remaining mostly below about 12%, no sharp cut-off; inactive means mostly above about 10%;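 further: 100% = mean of DMSO negative control wells on the same plate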). The note with it: P. berghei liver stage in HepG2, luciferase luminescence, concentration not given here; parasite load remaining: stronger effect = lower value; viability: measured here: HepG2 viability without parasites.
Assay [2] concerns Aerobactin synthetase IucA (Klebsiella pneumoniae). The assay can be described thus: IucA aerobactin synthetase inhibitors, biochemical, Tocris library, absorbance (AID 1345561; call rule not given here;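 further: 100% = enzyme without compound and 0% = no enzyme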). The note with it: purified IucA enzyme assay, absorbance (OD) read-out; stronger effect = lower value;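 tested at 8 µM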.
Assay [3] can be described thus: growth inhibition of DIPG glioma cells, dose response, cell-based, SU-DIPG-XIII, MIPE4.0, CellTiter-Glo, qHTS (AID 1347061; cut-off not given, nearly all actives have AC50 up to about 37 µM;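 further: cells exposed to compound for 48 hours before readout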). The note with it: SU-DIPG-XIII viability, CellTiter-Glo ATP luminescence.
Assay [4] is described as follows: growth inhibition of DIPG glioma cells, dose response, cell-based, JHH-DIPG-1, MIPE4.0, CellTiter-Glo, qHTS (AID 1347062; cut-off not given, nearly all actives have AC50 up to about 27 µM;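 on AC50: cells exposed to compound for two days before readout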). The note with it: JHH-DIPG-1 viability, CellTiter-Glo ATP luminescence.
Assay [5] can be described thus: SU-DIPG-VI glioma cell viability, MIPE4.0 library, CellTiter-Glo luminescence, qHTS (AID 1347066; cut-off not given, nearly all actives have AC50 up to about 30 µM;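 further: cells exposed to compound for 48 hours before readout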). The note with it: CellTiter-Glo ATP luminescence. A general note: ATP-based viability assays read luminescence as a measure of living cells.
The nature of assay [6]: survival rescue of mitochondrial mutant cells in low glucose, primary screen, MELAS cybrids, Rieske KO mouse fibroblasts, CellTiter-Glo (AID 1508586;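 active means mean z-score across replicates of 1.96 or higher in either the MELAS or the Rieske mutant cell line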;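 further: z relative to plate mean and SD of compound and empty wells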).
A short description of assay [7]: viability rescue of complex I mutant cybrids, primary screen, cell-based, galactose medium, ATP luminescence (AID 1645843;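 active means z-score of at least 1.8 in each of two replicates, scored against plate mean and spread of sample wells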;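 further: positive z means more ATP and so rescue of galactose-driven cybrid death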). The note with it: complex I mutant cybrid cells, 72 h, stronger effect = higher value.
The nature of assay [8]: growth inhibition of DIPG glioma cells, dose response, cell-based, SU-DIPG-XVII, MIPE5.0, CellTiter-Glo, qHTS (AID 1347060; cut-off not given, nearly all actives have AC50 up to about 26 µM;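 further: cells exposed to compound for 48 hours before viability readout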). The note with it: SU-DIPG-XVII viability, CellTiter-Glo ATP luminescence.
Assay [9] can be described thus: viability loss in pontine glioma line – cell-based, SU-DIPG-XXV, MIPE5.0, CellTiter-Glo, qHTS, dose response (AID 1347065; cut-off not given, nearly all actives have AC50 up to about 26 µM;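 further: cells exposed to compound for 48 hours before ATP readout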). The note with it: CellTiter-Glo ATP luminescence.
The nature of assay [10]: JHH-DIPG-1 glioma cell viability, MIPE5.0 library, CellTiter-Glo luminescence, qHTS (AID 1347067; cut-off not given, nearly all actives have AC50 up to about 26 µM;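 further: cells exposed to compound for 48 hours before readout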). The note with it: JHH-DIPG-1 glioma viability, CellTiter-Glo ATP luminescence.
Assay [11] in a line: sensitizers of A549 cells to miR-34 induction, primary screen, imaging, A549 dox-inducible miR-34, nuclei and caspase counts (AID 1347080;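 active means compounds whose cell count with miR-34 switched on is under 0.7 times the count with it off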). The note with it: A549 miR-34 inducible, Hoechst nuclei count, 48 h.
Assay [12] is described as follows: modifiers of HSF1 nuclear foci, imaging, Selleck Cancer Library (AID 1347162; in the data active means plate-normalised HSF1 focus index below about 0.46). The note with it: human cells, at 10 µM; SSMD: measured here: HSF1 foci SSMD mean; cell count: measured here: cell number; plate-normalised HSF1 focus index: stronger effect = lower value.
Assay [13] in a line: growth inhibition of DIPG glioma cells, dose response, cell-based, SU-DIPG-IV, MIPE4.0, CellTiter-Glo, qHTS (AID 1347063; cut-off not given, nearly all actives have AC50 up to about 30 µM;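 further: compound exposure lasted 48 hours before the viability readout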). The note with it: SU-DIPG-IV viability, CellTiter-Glo ATP luminescence.
A short description of assay [14]: SU-DIPG-XXV glioma cell viability, MIPE5.0 library, qHTS (AID 1347068; cut-off not given, nearly all actives have IC50 up to about 30 µM). A general note: In qHTS, concentration-response curves come from the screen itself.
The nature of assay [15]: growth inhibition of DIPG glioma cells, dose response, cell-based, SU-DIPG-XIII, MIPE5.0, CellTiter-Glo, qHTS (AID 1347064; cut-off not given, nearly all actives have AC50 up to about 23 µM). The note with it: SU-DIPG-XIII viability, CellTiter-Glo ATP luminescence.
Assay [16] is described as follows: ovarian cancer cell viability with rucaparib, profiling panel, oncology-focused library, rucaparib conditional (AID 1508598). The note with it: patient-derived ovarian cancer cells, CellTiter-Glo viability, 144 h, stronger effect = lower value.
Where [17] appears, read: MELAS cybrid survival, CellTiter-Glo 48 h, stronger effect = higher value.
Setting [18] is: Rieske KO mouse fibroblast survival, CellTiter-Glo 72 h.
Setting [19] is: stronger effect = lower value, cell number ratio, induced over uninduced.
The mark [20] stands for this setting: measured here: relative caspase fold change +Dox/-Dox.
The mark [21] stands for this setting: measured here: total cells with miR-34 induction, stronger effect = lower value.
Setting [22] is: measured here: total cells without miR-34 induction.

Several values for one entry are separate records, joined by “and”; a condition that tells them apart may be missing. Equal values may be shown once. Inconclusive results are not listed. A structure can be active in one record and inactive in another. Activity calls are given as the source filed them.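 How the source made its calls, unless noted: active means normalized viability below 100% at a tested concentration; inactive means the rest.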

As usually defined, the viability is a read-out of living cells in per cent, often relative to untreated cells. Usually remaining activity stands for the signal under treatment as a percentage of the control signal. As for `O=C1c2ccccc2-c2n[nH]c3cccc1c23`, the parasite load remaining in assay [1] is 34% (inactive). Also, the viability in assay [1] was 81%. Moreover, the remaining activity in assay [2] is 103% (inactive). The molecule was called inactive in assay [3], in assay [4] and in [5]. Moreover, the z-score in assay [6] (setting [17]) is -0.446 (inactive); in assay [6] (setting [18]), -0.381; in assay [7], 0.03 (inactive) and 0.085 (inactive).

Usually AC50 stands for the concentration giving half of the maximal activity seen. As for `COc1cc2c(cc1O)CC[C@@H]1[C@@H]2CC[C@]2(C)[C@@H](O)CC[C@@H]12`, in assay [2], the remaining activity was 112% (inactive). Moreover, the AC50 is 1320 nM (active) in assay [8], 1480 nM (active) in [9] and 3720 nM (active) in [10]. The fold change in assay [11] (setting [19]) was 1.15 (inactive) and 1.13 (inactive); in [11] (setting [20]) it was 0.815 and 0.616. The cell count is 2600 and 1620 in [11] (setting [21]); 2270 and 1440 in assay [11] (setting [22]); 7300 in [12]. This molecule gave an SSMD in assay [12] of 1.78. Also, the plate-normalised HSF1 focus index in [12] was 1.07 (inactive). Further, in assay [7], the z-score is 0.06 (inactive) and 0.18 (inactive).

With `Cc1ccc(NC(=O)c2cccc(N(C)C)c2)cc1NC(=O)c1ccc(O)cc1`, the remaining activity in assay [2] was 115% (inactive). Moreover, the half-maximal activity concentration (AC50) in assay [3] is 662 nM (active); in assay [4], 3320 nM (active); in [13] it was 935 nM (active). In addition, in assay [14], the outcome was inactive. Besides, the fold change in [11] (setting [19]) is 1.11 (inactive) and 0.903 (inactive) and 0.921 (inactive); in assay [11] (setting [20]) it was 0.888 and 0.797 and 0.511. The cell count was 2990 and 8110 and 7940 in [11] (setting [21]); 2700 and 8980 and 8620 in assay [11] (setting [22]). Also, the z-score in [6] (setting [17]) was -0.437 (inactive); in assay [6] (setting [18]) it was 0.706; in assay [7], 1.09 (inactive).

Regarding `O=C(/C=C/c1c(C(=O)O)[nH]c2cc(Cl)cc(Cl)c12)Nc1ccccc1`, the remaining activity in assay [2] is 87.2% (inactive). In addition, the result in assay [3], in assay [4], in [13] and in assay [5] was inactive. In addition, the fold change in assay [11] (setting [19]) is 0.942 (inactive); in assay [11] (setting [20]), 1.32. In addition, the cell count in assay [11] (setting [21]) came to 8890; in assay [11] (setting [22]) it was 9440. Also, the z-score in assay [7] was 4.95 (active).

Consider `CC(C)C[C@@H](C(=O)N[C@H](C(=O)OC1CCCC1)c1ccccc1)[C@H](O)C(=O)NO`, for which, in assay [2], the remaining activity was 125% (inactive). Moreover, the AC50 is 16600 nM (active) in assay [13] and 23500 nM (active) in assay [5]. Also, in assay [10], the molecule was called inactive. Also, the fold change in assay [11] (setting [19]) is 1 (inactive); in assay [11] (setting [20]), 1.24. Moreover, the values for the cell count in assay [11] (setting [21]), in [11] (setting [22]) and in [12] were 7280, 7280 and 6800, respectively. In assay [12], this molecule showed an SSMD of 3.49. For the same molecule, the plate-normalised HSF1 focus index in [12] was 1.19 (inactive). Also, the z-score in assay [7] was 0.875 (inactive).

For `FC(F)(F)c1ccc(/C=C/c2nc(COc3ccc(CCCCn4ccnn4)cc3)co2)cc1`, the remaining activity in [2] was 112% (inactive). Further, the outcome in assay [3], in assay [4], in assay [15] and in assay [5] was inactive. Moreover, the fold change was 1.08 (inactive) in assay [11] (setting [19]) and 2.06 in assay [11] (setting [20]). Moreover, the cell count was 4070 in assay [11] (setting [21]) and 3770 in assay [11] (setting [22]). Also, the z-score in assay [7] is -0.935 (inactive).

As for `Cc1ccc(S(=O)(=O)/C=C/C#N)cc1`, the parasite load remaining in assay [1] is 28.8% (inactive). Also, the viability in assay [1] was 155%; in assay [16] (at 0.000305 µM, OCI-C5x cells, with rucaparib 10 µM, 100% = cells with rucaparib alone), 105% (inactive); in assay [16] (at 0.000305 µM, OCI-C5x cells, without rucaparib), 97.6% (active); in assay [16] (at 0.000305 µM, OCI-P5x cells, with rucaparib 20 µM, 100% = cells with rucaparib alone) it was 97.8% (active); in assay [16] (at 0.000305 µM, OCI-P5x cells, without rucaparib), 102% (inactive); in [16] (at 0.00122 µM, OCI-C5x cells, with rucaparib 10 µM, 100% = cells with rucaparib alone), 116% (inactive). Further, the viability in [16] (at 0.00122 µM, OCI-C5x cells, without rucaparib) is 111% (inactive); in [16] (at 0.00122 µM, OCI-P5x cells, with rucaparib 20 µM, 100% = cells with rucaparib alone) it was 98.6% (active); in assay [16] (at 0.00122 µM, OCI-P5x cells, without rucaparib), 106% (inactive); in [16] (at 0.00488 µM, OCI-C5x cells, with rucaparib 10 µM, 100% = cells with rucaparib alone), 116% (inactive); in [16] (at 0.00488 µM, OCI-C5x cells, without rucaparib) it was 123% (inactive); in assay [16] (at 0.00488 µM, OCI-P5x cells, with rucaparib 20 µM, 100% = cells with rucaparib alone), 94.4% (active). Also, the viability in assay [16] (at 0.00488 µM, OCI-P5x cells, without rucaparib) is 105% (inactive); in [16] (at 0.0195 µM, OCI-C5x cells, with rucaparib 10 µM, 100% = cells with rucaparib alone), 115% (inactive); in assay [16] (at 0.0195 µM, OCI-C5x cells, without rucaparib), 117% (inactive); in assay [16] (at 0.0195 µM, OCI-P5x cells, with rucaparib 20 µM, 100% = cells with rucaparib alone), 95.6% (active); in [16] (at 0.0195 µM, OCI-P5x cells, without rucaparib), 106% (inactive); in [16] (at 0.0781 µM, OCI-C5x cells, with rucaparib 10 µM, 100% = cells with rucaparib alone) it was 115% (inactive). Further, the viability in [16] (at 0.0781 µM, OCI-C5x cells, without rucaparib) was 109% (inactive); in assay [16] (at 0.0781 µM, OCI-P5x cells, with rucaparib 20 µM, 100% = cells with rucaparib alone), 86.5% (active); in assay [16] (at 0.0781 µM, OCI-P5x cells, without rucaparib) it was 102% (inactive). In addition, in assay [2], the remaining activity is 118% (inactive). Further, the fold change in [11] (setting [19]) was 1.22 (inactive) and 0.866 (inactive) and 0.568 (active); in assay [11] (setting [20]) it was 0.97 and 2.14 and 4.02. The cell count in assay [11] (setting [21]) was 1120 and 1020 and 904; in assay [11] (setting [22]) it was 923 and 1180 and 1590; in [12], 6840. In assay [12], this molecule gave an SSMD of -10.4. Further, in assay [12], the plate-normalised HSF1 focus index is 0.628 (inactive).
